The whole screen tested about 69,000 compounds, of which about 8,600 (12%) showed an effect of 50% or more. The full list was thinned out, with strong results kept by preference.

In the test the test system is Plasmodium berghei. The experiment in a line: Screen against P. berghei liver stage (PbLuc), transformed with Luciferase, at 10uM. In kind it is functional, HepG2. The note with it: tested at 10 uM.
Regarding `CC(O)CN(Cc1cccc(C(=O)N(C)C)c1)c1ccccc1` (configuration not stated), the INHIBITION stood at 60.5%.

Consider `COc1cc(C)ccc1OCC(=O)NS(=O)(=O)c1ccc(Br)s1`, for which the INHIBITION was -2.19%. As to `CC(=O)Nc1ccc(OCc2noc(C(=O)N3CCCC3)n2)cc1`, the INHIBITION amounted to 31.3%.

As to `COc1ccc(CNC(=O)N2CCOCC2C2CC2)cc1C` (configuration not stated), the INHIBITION turned out to be 66.7%. On to `Cc1nnc2n1CCN(Cc1csc(CC(=O)N(C)C)n1)C2`, for which the INHIBITION came out at 16.7%.

With `Cc1cc(C(=O)N2CCn3cc(CN4CCN(C)CC4)nc3C2)no1`, the INHIBITION is given as 32.2%.

On to `COCCCNc1c(-c2ccc(Cl)cc2)c(=O)c1=O`, for which the INHIBITION is recorded as 60.8%. In the case of `Cc1cccc(C(=O)N(C)Cc2cc(Br)cs2)n1` it was 37.1%. In the case of `CN1CC2(CCN(S(=O)(=O)C3CC3)CC2)c2ccccc21`, the INHIBITION is given as 58.5%.

On to `O=C(CC1CC1)NC[C@]12COC[C@H]1CN(c1ncc(F)cn1)C2`, for which the INHIBITION is listed as 1.48%. The result for `O=C(NCc1cccs1)[C@]12COC[C@H]1CN(c1ncccn1)C2` reads 2.41%; that for `CN1C(=N)NC(=O)/C1=C\c1ccc(-c2ccc(F)cc2)o1`, 19.3%; that for `Cc1nocc1C(=O)N1CCc2c(CN(C)C)nn(C)c2C1`, -1.12%.

With `CCn1nc(C)c2c1cnn2CC(=O)NC(C)c1cccc(OC)c1` (configuration not stated), the INHIBITION is 49.9%.

As for `CC(C(=O)NC1CC1)n1nc(-c2cccs2)cc(N)c1=O` (configuration not stated), the INHIBITION was 23.9%. Take `c1cncc(CN2CC[C@H]3O[C@@H](COCC4CC4)CC[C@H]32)c1`: the INHIBITION is recorded as 44.9%. Regarding `O=C1COc2cc(C(=O)NS(=O)(=O)c3ccc(F)c(F)c3)ccc2N1`, the INHIBITION is reported as 41.5%. In the case of `Cc1ncoc1C(=O)N1CC[C@@H](O)[C@@H](O)[C@H](N2CCC(F)(F)CC2)C1` it was 20.4%; in that of `Cc1cc(C(=O)N2C[C@@H]3C(CN(C)CCc4ccccn4)[C@@H]3C2)c(C)o1` (some centres not stated), 41.5%; in that of `CCC[C@@H]1CN(c2cncc(C(=O)N3CCOCC3)n2)C[C@H]1N(C)C`, -31.7%. In the case of `CC(C)N(C)Cc1cn2c(n1)CN(Cc1ccsc1)CC2` it was -14.9%; in that of `CCOc1ccc(C(=O)N(C)Cc2nccn2CC(F)(F)F)cc1`, 21.7%.

Take `Cn1ncc2c(NCC3CCS(=O)(=O)C3)nc(C3CCCC3)nc21` (configuration not stated): the INHIBITION is given as 15.1%. As to `CCN(Cc1nc(COC)no1)C(=O)CCn1c(C)cc2ccccc21`, the INHIBITION is 36.7%. The result for `CC(=O)N1CCC(N2CCN(Cc3ccc(C)o3)C(CCO)C2)CC1` (configuration not stated) reads 33.7%. With `CN(Cc1cccnc1)[C@@H]1CN(C(=O)c2ccoc2)[C@@H]2CCCO[C@H]12`, the INHIBITION worked out at -2.35%. The result for `CN(C)C(=O)NCc1ncn2c1CN(Cc1cccs1)CCC2` reads 52.3%; that for `CC(C)c1ccc(OCCC(=O)N2CCC(C(=O)N(C)C)CC2)cc1`, -37.55%; that for `CNS(=O)(=O)c1ccc(CNC(=O)c2c(C)oc(C)c2C)cc1`, -6.14%. Turning to `O=C(C1CC1)N1CCC2(COCc3cnc(N4CCOCC4)nc32)C1` (configuration not stated), the INHIBITION is reported as 60.1%. In the case of `Cn1ncc(N2CCOC(CCNC(=O)N3CCCCC3)C2)cc1=O` (configuration not stated), the INHIBITION was 47.4%. On to `CCCc1cc(N2CCCC2Cn2nc(C)cc2C)n2ncnc2n1` (configuration not stated), for which the INHIBITION is given as -48.1%. Regarding `CC(C)NCC1(COc2ccccc2)C[C@@H](O)[C@@H](O)C1` (some centres not stated), the INHIBITION is 38.3%.

Turning to `CCc1noc(C(C)N2CCN(c3ccc(C#N)cc3F)CC2)n1` (configuration not stated), the INHIBITION is reported as -17.4%. The result for `Cc1csc(N2CCN(Cc3ccccn3)CC2C)n1` (configuration not stated) reads 2.3%. The result for `CN(C)CCC(Nc1nc(N)nc2c1CCNCC2)c1ccccc1` (configuration not stated) reads 68.5%. In the case of `O=C(Nc1ccccc1)C1=NOC2(CCCN(C(=O)C3CCCC3)C2)C1` (configuration not stated), the INHIBITION amounted to -31%. As for `CC(=O)N1CCC1c1cc(NC2CCOCC2)nc(C)n1` (configuration not stated), the INHIBITION is listed as 11.65%. The result for `CC1c2ncc(COc3cccnc3)n2CCN1C(=O)Cc1ccco1` (configuration not stated) reads -36.3%; that for `COc1cccc(C(=O)N2CCc3c(nc(N)[nH]c3=O)C2)c1C`, 21.8%. With `COc1ccc(C(=O)N2CCCC(n3cc(C)cn3)C2)c(F)c1` (configuration not stated), the INHIBITION is reported as 2.97%.

With `COCCN(C)C[C@@H]1CN(C(=O)c2ccc(C)cc2)C[C@@H]1CO`, the INHIBITION amounted to -18.9%. In the case of `Cc1ccc(C(=O)NCCC(C)C)cc1NS(C)(=O)=O` it was 18.6%; in that of `Cc1ccc(F)c(S(=O)(=O)NCc2[nH]ncc2Br)c1`, 52.9%. In the case of `CCC(C(=O)NC)N(c1cccc(C)c1)S(C)(=O)=O` (configuration not stated), the INHIBITION is reported as 0.547%. As to `COc1ccc(CN2CCN(C(C)=O)CC2)cc1SC(F)(F)F`, the INHIBITION is on record as 21.9%.

On to `COc1ccc(C2CCCN2c2nnc(C)s2)c(OC)c1` (configuration not stated), for which the INHIBITION stood at 15.5%.

Turning to `COc1cccc(F)c1CN1CCC(c2nc(C)cc(C)n2)C1` (configuration not stated), the INHIBITION is given as 43.45%. Take `c1ccc2c(Cc3nnc([C@H]4CCN(C5CCOCC5)C4)o3)c[nH]c2c1`: the INHIBITION amounted to 56.1%.

Regarding `Cc1cc(C(=O)N(C)S(=O)(=O)C(C)C)ccc1F`, the INHIBITION turned out to be 61.9%. For the molecule `CCc1ccc(NS(=O)(=O)c2cc3c(c(C(=O)O)c2)OCCO3)cc1`, the INHIBITION was 9.14%. The result for `CCc1cc(=O)n(CCNC(=O)Nc2ccc(OC(F)(F)F)cc2)cn1` reads 28%.

The values are drawn from ChEMBL document CHEMBL4513216, “Probing the Open Global Health Chemical Diversity Library for Multistage-Active Starting Points for Next-Generation Antimalarials” (ACS Infect Dis, 2020).
